# From the supplement of paper PMC6555819
# Key:
# Assay in all cases: PBM binding z-score (relative to random genomic background probes); higher = stronger binding; sequences stand for … in GC…GCGATTGACAGCGTAGAATGAAGG
# [1] = tested on: PPARg:RXRa DBDmut IVT, anti-RXR (DBD mutation: RXRa K156A/R161A, NR concentration 270 nM, RXRa partner concentration 90 nM)
# Summary of the method: (§1)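 Binding buffer was PBS pH 7.4 with 2% milk, 0.02% Triton X-100, 1 mM DTT, 0.2 mg/mL BSA and 0.4 mg/ml salmon testes DNA. In it, ligand-free nuclear receptor dimers were incubated 1 h on custom Agilent 4×180K protein-binding microarrays carrying double-stranded probes. Antibodies against each partner (one per run) detected binding, and z-scores were calculated against random background probes after regression normalization of scanned fluorescence.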
# [2] = tested on: PPARg:RXRa IVT, anti-PPARg (NR concentration 270 nM, RXRa partner concentration 90 nM)
# Summary of the method: as §1
# [3] = tested on: PPARg DBDmut:RXRa IVT, anti-PPARg (DBD mutation: PPARg1 K132A/R137A, NR concentration 270 nM, RXRa partner concentration 90 nM)
# Summary of the method: as §1
# [4] = tested on: PPARg DBDmut IVT, anti-PPARg (DBD mutation: PPARg1 K132A/R137A, NR concentration 270 nM)
# Summary of the method: as §1
# [5] = tested on: PPARg homodimer (NR concentration 180 nM)
# Summary of the method: as §1
# [6] = tested on: PXR:RXRa (NR concentration 270 nM, RXRa partner concentration 90 nM)
# Summary of the method: as §1
# [7] = tested on: PXR homodimer (NR concentration 270 nM)
# Summary of the method: as §1
# [8] = tested on: RARa:RXR (NR concentration 270 nM, RXRa partner concentration 90 nM)
# Summary of the method: as §1
# [9] = tested on: RARa homodimer (NR concentration 270 nM)
# Summary of the method: as §1
# [10] = tested on: RARb:RXRa (NR concentration 270 nM, RXRa partner concentration 90 nM)
# Summary of the method: as §1
# [11] = tested on: RARb homodimer (NR concentration 270 nM)
# Summary of the method: as §1
# [12] = tested on: RARg:RXRa (NR concentration 270 nM, RXRa partner concentration 90 nM)
# Summary of the method: as §1
# [13] = tested on: RARg homodimer (NR concentration 270 nM)
# Summary of the method: as §1
# [14] = tested on: RXRa DBDmut IVT, anti-RXR (DBD mutation: RXRa K156A/R161A, NR concentration 90 nM)
# Summary of the method: as §1
# [15] = tested on: RXRa homodimer (NR concentration 180 nM)
# Summary of the method: as §1
# [16] = tested on: THRa:RXRa (NR concentration 90 nM, RXRa partner concentration 90 nM)
# Summary of the method: as §1
# [17] = tested on: THRa homodimer (NR concentration 90 nM)
# Summary of the method: as §1
# [18] = tested on: VDR homodimer (NR concentration 270 nM)
# Summary of the method: as §1
Sequence,PBM binding z-score [1],PBM binding z-score [2],PBM binding z-score [3],PBM binding z-score [4],PBM binding z-score [5],PBM binding z-score [6],PBM binding z-score [7],PBM binding z-score [8],PBM binding z-score [9],PBM binding z-score [10],PBM binding z-score [11],PBM binding z-score [12],PBM binding z-score [13],PBM binding z-score [14],PBM binding z-score [15],PBM binding z-score [16],PBM binding z-score [17],PBM binding z-score [18]
CCTACTGTGCCAAAAAGGTCATTGATGCCGATAA,3.31,3.57,0.316,0.475,3.9,4.76,2.5,5.24,2.59,3.99,4.41,4.52,3.97,1.73,4.42,3.26,1.48,3.38
CCTACTGGGCCGAAGGTCATTGATTCCAATGCTC,1.48,5.21,-0.502,-0.797,1.81,2.9,0.597,3.05,0.247,2.88,3.08,2.93,2.53,0.398,3.01,1.99,0.19,1.46
ATCTCTAGGTAAGACTCAGTTCAGTGCAGAACGC,1.92,1.08,0.985,1.26,1.53,1.14,1.56,0.346,1.16,0.33,0.696,0.23,0.29,0.644,0.206,0.914,0.919,1.71
ACTATTATTTGAGACGAGGGCAACCGATAGGTTG,0.883,0.779,1.61,1.74,1.86,0.944,1.91,1.04,3.89,1.35,1.51,0.808,0.929,1.03,0.916,1.12,1.07,1.75
ACAGACAGGTGATGGAGGTAACTCAGGCTATCAT,0.108,0.744,0.159,-0.142,-0.281,-0.304,-0.184,0.033,-0.0178,0.173,0.431,0.0912,0.339,-0.505,0.156,1.05,0.503,-0.164
ATCTCTAGGTAGAAGTTCAGTGAATCCCGAGGAT,0.0712,1.23,0.95,0.43,0.271,0.947,1,0.436,0.785,1.07,1.2,0.74,0.979,0.251,0.602,0.355,-0.305,1.28
TTGCCAAGGTGAGCTGAGGTCGTTGATCCAACTC,0.582,1.28,-1.28,-1.13,-0.789,4.61,0.057,1.33,-0.704,1.73,1.42,1.02,0.784,-0.052,0.78,4.62,2.03,1.75
CGTCCAAGGTCATAGGAGGTTAGTGAAGACAGAT,2.69,3.67,0.657,-0.0801,3,5.46,2.22,4.61,1.31,5.06,4.27,5.73,5.72,3.76,5.53,4.76,3.13,2.99
TCGAGTAGGTTCGTCGGGGCATTCAGCCAACATA,0.771,-0.0233,-1.34,-1.13,-0.174,0.391,-0.361,0.296,-0.807,0.556,0.49,0.1,-0.361,2.31,0.365,0.871,0.192,2.33
GCGACTGGGGCAAAGCAGGCTACCATAAGGTTGG,4.44,3.34,-0.239,-0.307,-0.349,-0.574,-0.689,-0.126,-1.27,0.579,0.228,0.143,0.207,-0.628,0.0152,1.59,-0.688,-0.862
GTACCAAGGTGAATATGTCGTTGATGAGTAGGCG,1.28,1.95,0.633,0.3,1.32,-0.126,0.282,0.44,0.46,1.22,0.432,0.746,0.888,-0.0689,0.5,1.34,0.837,0.112
TCATATAGGTAAACAGGTGATAGTCCGTAAGTTA,4.54,3.86,2.2,1.3,1.51,0.551,0.241,0.892,1.46,0.497,0.338,0.509,0.323,1.35,0.949,0.375,0.179,0.482
GCTCGGAGGACAAGGTCGGAGCTTTGTCCGTAGA,-1.06,-0.138,-1.21,-1.93,-0.925,-0.155,-0.823,0.146,-1.12,1.59,0.998,0.842,1.11,-0.395,0.103,1.37,0.277,-0.608
CCAGAGAGGTGAAAGGTAACTCAGTCTGGTACGC,3.73,4.05,0.0614,-0.0478,2.31,2.19,0.131,3.44,0.813,2.39,1.42,2.57,1.44,0.39,3.56,2.1,0.391,0.0875
